# Laboratory results: PubChem BioAssay AID2546 (National Center for Advancing Translational Sciences (NCATS), 2010)
# The whole screen tested about 310,000 compounds, of which about 11,000 (3.5%) were called active. Inconclusive results (about 8%) are left out. This excerpt belongs to a sample that is enriched for actives. Unmarked numbers belong to inactive results. Calls follow the shape of the dose curve; as a rule, active = well fitted inhibition curve with a large enough effect; inconclusive = small, poorly fitted or top-dose-only effect, or effect the other way; inactive = flat fitted curve, though single readings scatter.
# Assay: VP16 counterscreen qHTS for inhibitors of ROR gamma transcriptional activity;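 also: Gal4-VP16 expression switched on by copper sulfate through the metallothionein promoter; nearly all actives have a fitted effect of over 50% in size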
# Conditions: Drosophila S2 Gal4-VP16 UAS-luciferase, luminescence, 20 h; series mostly up to 53.6 µM; activity, negative = inhibition: at the top concentration
# % is scaled to controls: 0 for no effect and ±100 for the full control effect; potency is read from the fitted curve at half-maximal effect.
SMILES,"activity, negative = inhibition",Potency
Fc1ccccc1Cn1cnc(NC(=S)NCCc2ccccc2)n1,0.0945%,–
CC(C)(C)Cc1nnc(NC(=O)c2cc(-c3ccccc3)nc3ccccc23)s1,–,12.6 µM (active)
COCCNC(=O)c1ccc(Cn2c(SCC(=O)NCC3CCCO3)nc3ccc(Br)cc3c2=O)cc1 (configuration not stated),-8.04%,–
CCOC(=O)[C@@H]1[C@H]2COc3cc(OC)ccc3[C@H]2N2C(=O)N(c3ccc(F)cc3)C(=O)[C@]12C,11.4%,–
Cc1onc(-c2ccccc2)c1C(=O)N1CCN(S(=O)(=O)c2ccccc2C(F)(F)F)CC1,1.76%,–
C=CCn1c(CCc2ccc(OC(C)C)cc2)n[nH]c1=S,-0.265%,–
Cc1cc(=O)[nH]c(N/N=C/c2ccc3c(c2)OCCO3)n1,-22.2%,–
COc1cccc(-c2cccc(NC(=O)C3CCN(C4CCC4)CC3)c2)c1,-0.379%,–
Cc1cc(C(=O)N/N=C/c2ccccn2)c2ccccc2n1,1.06%,–
N#C/C(C(=S)Nc1ccccc1)=C1/NN=C(N2CCOCC2)N1c1ccccc1,–,4.47 µM (active)
FC(F)(F)c1nc2ccccc2nc1N/N=C/c1ccc(Cl)cc1,–,10 µM (active)
Oc1ccc(-c2cccc(-c3ccc(O)cc3)c2)cc1,0.535%,–
O=C(COC(=O)c1cccs1)Nc1ccccc1Cl,14.2%,–
CCOC(=O)c1[nH]cnc1C(=O)Nc1ccccc1C,-6.62%,–
S=C(Nc1cccc(Cl)c1)Nc1ccc2cn[nH]c2c1,-2.76%,–
CCN(Cc1ccncc1)C(=O)c1cccc(S(=O)(=O)N2CCOCC2)c1,-0.785%,–
CCN(CC)CCn1cnc2c1c(=O)[nH]c(=O)n2Cc1ccccc1,-2.59%,–
COC(=O)c1c(NC(=O)c2ccc(S(=O)(=O)N3CCOCC3)cc2)sc2c1CCN(C(C)C)C2,-1.8%,–
COc1ccc(-n2c(C)csc2=S)cc1,2.5%,–
COCCN1C(=O)C(=O)/C(=C(/O)c2ccc(S(=O)(=O)N3CCOCC3)cc2)C1c1ccc(O)c(OC)c1 (configuration not stated),3.48%,–
CCn1c(=O)cc(OCC(=O)NCCCN2CCN(c3cccc(Cl)c3)CC2)c2ccccc21,-3.73%,–
O=C(COc1ccccc1)NCCc1nc2ccccc2[nH]1,-0.523%,–
Cc1cc(Cl)c2oc(C(=O)N(C)C(C)c3ccccn3)c(C)c2c1 (configuration not stated),27.8%,–
O=C(N/N=C/c1sc(N2CCCCC2)nc1-c1cccs1)c1cccnc1,–,10 µM (active)
COc1ccc(-c2cc(C(=O)N3CCN(Cc4ccc5c(c4)OCO5)CC3)on2)cc1OC,-0.461%,–
CSCCC(NC(=O)c1ccc(=O)n(C)n1)c1nc2ccccc2[nH]1 (configuration not stated),3.34%,–

SMILES,"activity, negative = inhibition",Potency
Nc1nnn(CC(=O)N/N=C/c2ccc(O)cc2)n1,1.16%,–
COc1ccc(OCC(=O)Nc2ccc(N3CCC(C)CC3)cc2)cc1,-2.59%,–
O=C(NCCc1cccc(F)c1)C1CCCN(c2nc3ccccc3s2)C1 (configuration not stated),21.4%,–
COc1ccc(NC(=O)CS(=O)(=O)c2ccccc2)cc1,6.5%,–
CC(=O)c1sc(NC(=O)c2ccc(C)cc2)nc1C,-5.98%,–
N#C/C(C(=O)N1CCOCC1)=C1/SC(Cc2ccc(F)cc2)C(=O)N1c1ccccc1 (configuration not stated),1.31%,–
CC(C)=N/N=C1/NC(=O)C(Cc2ccccc2)S1 (configuration not stated),–,2.82 µM (active)
COc1cc(/C=N/NC(=O)c2ccoc2C)ccc1OCCN1CCCCC1,-3.7%,–
Cc1nc2ccccc2nc1N/N=C/c1ccc(O)cc1O,–,15.8 µM (active)
Cc1cccc(NC(=O)c2sc(-c3ccccc3)nc2-c2ccc([N+](=O)[O-])cc2)c1,8.36%,–
CC(C)CC(=O)NC(=S)NCc1ccccc1,–,10 µM (active)
O=C(O)c1cccc(NC(=S)N/N=C/c2c[nH]c3ccccc23)c1,-20.1%,–
CCCCN1C(=S)NC[C@@H]1C(C)CC (some centres not stated),–,10 µM (active)
CCOC(=O)C(C)n1cnc2c(nnn2-c2cccc(OC)c2)c1=O (configuration not stated),25.9%,–
O=C1OC2(CCCCC2)CC2=C1C1O[C@](c3ccsc3)(Cc3ccccc31)O2,-4.71% [at 10 µM],–
CC(=O)Nc1ccc(S(=O)(=O)NNC(=O)CCc2ccccc2)cc1,2.51%,–
CCOCCCn1c(SCC(=O)Nc2cc(OC)ccc2OC)nc2ccccc2c1=O,-6.3%,–
CC(C)(C)NC(=O)NC(=O)COC(=O)C1c2ccccc2Oc2ccccc21,-9.04%,–
COc1nc(-c2ccc(Cl)cc2)ccc1-c1noc(-c2cccs2)n1,-2.8%,–
Cc1ccc(-c2cc(C(=O)N/N=C/C=C/c3ccco3)c3ccccc3n2)cc1C,–,4.47 µM (active)
O=C(Nc1ccc(N2CCOCC2)c(Cl)c1)c1ccc(S(=O)(=O)N2CCOCC2)cc1,-8.97%,–
COc1ccc(-c2cc(C(=O)N3CCN(c4ccc(F)cc4)CC3)no2)cc1,6.01%,–
Cc1cc(C)c(NC(=O)CSc2nc3ccncc3[nH]2)c(C)c1,-3.75%,–
O=C(N/N=C/c1ccc2c(c1)OCO2)c1ccc(Cn2cc([N+](=O)[O-])cn2)o1,-6.56%,–
CC(C)(C)C1CCC(=NNC(=O)c2cc(-c3ccccc3)n[nH]2)CC1 (configuration not stated),–,20 µM (active)
O=C(N/N=C/c1ccccn1)c1cccc(NC(=O)c2ccc(Cl)cc2)c1,-1.57%,–

SMILES,"activity, negative = inhibition",Potency
COC(=O)C(C)Sc1nc2c(c(=O)n(C)c(=O)n2C)n1Cc1cccc(C)c1 (configuration not stated),-9.29%,–
O=C(O)/C=C/c1ccc2c(c1)OCCO2,-2.67%,–
O=C(CCCO)N/N=C/c1cc(Br)ccc1O,–,12.6 µM (active)
Cn1cnc2c1c(=O)n(Cc1ccccc1C#N)c(=O)n2C,-8.7%,–
Cc1cc(CN(C)C(=O)c2cc(COc3ccc(C)c(C)c3)on2)n[nH]1,-25.2%,–
Cn1c(CNC(=O)c2ccccc2F)nnc1SCc1ccc(F)cc1,-1.58%,–
CCn1c(=O)cc(O)c2ccccc21,-4.77%,–
CC(=O)Nc1cccc(C(=O)Nc2nc(C)cs2)c1,-5.52%,–
CC(=O)N1c2ccc(S(=O)(=O)N3CCCC(C(=O)Nc4cccc(Cl)c4)C3)cc2CC1C (configuration not stated),-23.7%,–
Cc1ccc(OCC(=O)Nc2ccc(N3CCN(C(=O)c4ccco4)CC3)cc2)c(C)c1,0.609%,–
COc1ccc(N2CCC(N3CCN(C)C(CCO)C3)CC2)cc1 (configuration not stated),-1.4%,–
Cc1ccc(C(=O)Nc2nnc(C3=COCCO3)o2)cc1C,–,0.282 µM (active)
N#C/C(=C(/O)COC(=O)COc1ccc(Cl)cc1)c1nc2ccccc2[nH]1,–,12.6 µM (active)
Cc1ccc(C(=O)CCC(=O)N(C)CC(=O)Nc2c(Cl)cccc2Cl)cc1,-9.47%,–
O=C1CN(C(=O)c2cc(F)cc(F)c2)c2ccccc2N1,2.04%,–
COc1nnc(-c2ccc(C)c(S(=O)(=O)N(C)C)c2)c2ccccc12,-12%,–
COc1ccccc1-c1nnc(NC(=O)c2ccc3ncsc3c2)o1,–,0.501 µM (active)
CC1CCCC(C)N1C(=O)CSc1nnnn1C1CCCC1 (configuration not stated),9.98%,–
Cc1cc(C(=O)NC2CCCc3c2cnn3-c2cccc(C)c2C)c(C)o1 (configuration not stated),-96.4%,–
CCn1ccnc1CN1CCCC(C(=O)c2ccc3c4c(cccc24)CC3)C1 (configuration not stated),–,4.47 µM (active)
COC(=O)CSc1nnc(NC(=O)CCc2ccccc2)s1,-9.32%,–
CCC(C(=O)NC1CCCCC1)N(C(=O)c1snc(C(N)=O)c1N)c1ccc(OC)cc1OC (configuration not stated),0.216%,–
Cc1cccc(C(=O)NC(=S)N2CCN(c3ccc([N+](=O)[O-])cc3)CC2)c1,–,1 µM (active)
Cc1cc2oc(=O)cc(CN(C)Cc3ccc(OC(F)F)cc3)c2cc1Cl,-9.54%,–
Oc1ccc(-n2nnnc2SCc2c(F)cccc2Cl)cc1,-5.26%,–
O=S1(=O)CCO[C@H]2Cc3ccccc3[C@H]2N1Cc1ccccc1,-5.04%,–

SMILES,"activity, negative = inhibition",Potency
CCOC(=O)c1ccc(NC(=O)c2cc(=O)[nH]c3ccccc23)cc1,-1.66%,–
Cc1cc(C)nc(N/N=C/c2ccc([N+](=O)[O-])o2)n1,-10.1%,–
COc1ccc(NC(=O)Nc2cccc3cccnc23)cc1,3.34%,–
CCc1ccc(/C=N/NC(=O)c2ccc(OC3CCCC3)cc2)s1,–,11.2 µM (active)
CN(Cc1cccnc1)C(=O)c1cc(COc2ccc3ncccc3c2)on1,–,2.82 µM (active)
CCCc1cc(-c2n[nH]c(=S)n2CC)c2ccccc2n1,-5.97%,–
CCN(CC)C(=O)COc1coc(CN2CCN(Cc3ccccc3)CC2)cc1=O,2.76%,–
CCSc1ncc(Cl)c(C(=O)Nc2cc(C)ccc2C)n1,0.583%,–
Cc1csc(-c2coc3cc(O[C@@H]4O[C@H](CO)[C@@H](O)[C@@H](O)[C@H]4O)ccc3c2=O)n1,–,15.8 µM (active)
Cc1ccc(/C=C2\CCn3c2nc2cc(C(=O)O)ccc2c3=O)c(C)c1,5.94%,–
COc1ccc(NC(=O)C2COc3ccccc3O2)cc1 (configuration not stated),-10.7%,–
CCOC(=O)c1csc(CCNC(=O)c2oc3c(Cl)cc(C)cc3c2C)n1,-0.695%,–
Cn1cccc1C(=O)N1CCc2ccccc2C1,-17.5%,–
Cc1c(Cl)cccc1NC(=S)N(Cc1ccccc1)Cc1cccnc1,-4.7%,–
Cc1ccc(OCC(=O)Nn2cnc3ccccc32)cc1,-19%,–
COc1cccc(/C=N/NC(=O)c2[nH]nc3c2CCc2ccccc2-3)c1O,–,0.794 µM (active)
Oc1ccc(/C=N/NC2=NCCCCC2)c(O)c1,-17.7%,–
CCc1cccc(OC2OC(CO)C(O)C(O)C2NC(C)=O)c1 (configuration not stated),3.54%,–
CCOC(=O)Cc1csc(NC(=O)CSc2nc(C)cc(=O)[nH]2)n1,6.99%,–
S=C(NCc1ccc(Cl)cc1)NC12CC3CC(CC(C3)C1)C2,–,3.16 µM (active)
O=C(Nc1ccc(Cl)c(Cl)c1)c1ccccc1NC(=O)C1CC=CCC1C(=O)O (configuration not stated),2.06%,–
C=C(C)COc1ccc(-c2n[nH]c(C)c2-c2ccccc2OC)c(O)c1,–,14.1 µM (active)
COc1cccc(NC(C)=[N+](C)CCNS(=O)(=O)c2ccc(Cl)cc2)c1,11.8%,–
COc1ccc(CNc2ncnc3ccccc23)cc1,–,7.08 µM (active)
